Here are results for 7 compounds from ChEMBL document CHEMBL1961873, “Compounds: GSK PKIS; Assays: Nanosyn kinase panel” (2012).

Assay [1] deals with T1, 3-phosphoinositide-dependent protein kinase 1 (Homo sapiens) (UniProt O15530).
T1 sequence (whole entry): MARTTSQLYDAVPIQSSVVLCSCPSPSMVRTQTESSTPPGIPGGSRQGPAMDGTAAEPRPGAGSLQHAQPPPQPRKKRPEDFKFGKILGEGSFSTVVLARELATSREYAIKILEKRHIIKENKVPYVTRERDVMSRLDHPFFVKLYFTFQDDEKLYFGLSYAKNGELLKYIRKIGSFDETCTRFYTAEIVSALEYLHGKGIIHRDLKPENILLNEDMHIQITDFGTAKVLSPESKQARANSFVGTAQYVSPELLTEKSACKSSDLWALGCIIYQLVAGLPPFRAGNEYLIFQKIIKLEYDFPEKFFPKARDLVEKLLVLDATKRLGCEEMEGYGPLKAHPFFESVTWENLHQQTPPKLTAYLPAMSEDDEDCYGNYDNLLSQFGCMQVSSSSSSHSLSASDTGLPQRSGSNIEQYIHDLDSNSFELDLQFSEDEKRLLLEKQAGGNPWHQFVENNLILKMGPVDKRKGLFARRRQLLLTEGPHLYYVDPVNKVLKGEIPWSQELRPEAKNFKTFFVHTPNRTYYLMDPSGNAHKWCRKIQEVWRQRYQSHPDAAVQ
The conditions noted are these: at 0.1 µM.

The target of assay [2] is cAMP-dependent protein kinase catalytic subunit alpha (Homo sapiens) (UniProt P17612). Conditions: at 0.1 µM.
For assay [3] the target is unchanged. Conditions: at 1 µM.
In assay [4] the target is Protein kinase C alpha type (Homo sapiens) (UniProt P17252). The conditions noted are these: at 0.1 µM.
The target is the same in assay [5]. Conditions: at 1 µM.
For assay [6], the target named is Protein kinase C beta type (Homo sapiens) (UniProt P05771). Conditions: at 0.1 µM.
Protein kinase C beta type (Homo sapiens), sequence (P05771 2-671 limits assumed): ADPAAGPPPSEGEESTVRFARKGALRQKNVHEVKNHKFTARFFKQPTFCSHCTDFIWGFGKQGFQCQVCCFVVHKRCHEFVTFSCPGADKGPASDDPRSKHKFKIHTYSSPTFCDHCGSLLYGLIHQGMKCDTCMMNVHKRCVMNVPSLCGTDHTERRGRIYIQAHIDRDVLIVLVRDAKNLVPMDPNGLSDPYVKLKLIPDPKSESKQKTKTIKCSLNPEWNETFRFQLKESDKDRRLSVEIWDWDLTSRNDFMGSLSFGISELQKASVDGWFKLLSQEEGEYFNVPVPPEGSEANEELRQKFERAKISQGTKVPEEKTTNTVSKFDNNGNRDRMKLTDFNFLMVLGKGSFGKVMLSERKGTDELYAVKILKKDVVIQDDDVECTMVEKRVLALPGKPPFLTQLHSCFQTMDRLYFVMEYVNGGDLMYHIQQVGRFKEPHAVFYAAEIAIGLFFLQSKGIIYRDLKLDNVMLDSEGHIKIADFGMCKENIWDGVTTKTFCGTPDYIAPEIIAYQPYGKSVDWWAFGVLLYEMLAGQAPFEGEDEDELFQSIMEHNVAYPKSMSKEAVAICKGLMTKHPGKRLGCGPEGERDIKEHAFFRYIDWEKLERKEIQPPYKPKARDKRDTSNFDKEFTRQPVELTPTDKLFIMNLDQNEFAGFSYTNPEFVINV
Assay [7] shares this target. The conditions noted are these: at 1 µM.
Assay [8] addresses Protein kinase C eta type (Homo sapiens) (UniProt P24723). The conditions noted are these: at 0.1 µM.
For assay [9] the target is unchanged. The conditions noted are these: at 1 µM.
The target of assay [10] is Protein kinase C gamma type (Homo sapiens) (UniProt P05129). The conditions noted are these: at 0.1 µM.
Assay [11] shares this target. Conditions: at 1 µM.
The target of assay [12] is T2, Protein kinase C iota type (Homo sapiens) (UniProt P41743).
T2 sequence (whole entry): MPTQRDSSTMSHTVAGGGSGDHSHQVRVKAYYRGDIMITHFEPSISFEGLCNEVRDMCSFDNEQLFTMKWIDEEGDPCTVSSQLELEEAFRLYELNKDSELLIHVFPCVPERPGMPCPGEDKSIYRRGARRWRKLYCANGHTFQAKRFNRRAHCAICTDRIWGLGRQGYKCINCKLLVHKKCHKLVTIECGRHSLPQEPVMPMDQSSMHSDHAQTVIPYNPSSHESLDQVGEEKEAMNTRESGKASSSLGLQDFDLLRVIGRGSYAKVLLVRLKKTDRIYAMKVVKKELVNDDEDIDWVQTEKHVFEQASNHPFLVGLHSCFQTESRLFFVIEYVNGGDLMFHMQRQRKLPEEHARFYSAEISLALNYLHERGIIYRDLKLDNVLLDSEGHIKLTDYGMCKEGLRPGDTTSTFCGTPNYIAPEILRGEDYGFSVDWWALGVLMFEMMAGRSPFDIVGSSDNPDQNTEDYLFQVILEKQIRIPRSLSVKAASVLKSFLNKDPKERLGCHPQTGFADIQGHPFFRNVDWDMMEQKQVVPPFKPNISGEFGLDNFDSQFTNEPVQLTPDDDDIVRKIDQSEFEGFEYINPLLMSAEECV
Conditions: at 0.1 µM.

In assay [13] the target is T2, Protein kinase C iota type (Homo sapiens). The conditions noted are these: at 1 µM.
Assay [14] has as its target Protein kinase C theta type (Homo sapiens) (UniProt Q04759). The conditions noted are these: at 0.1 µM.
The target is the same in assay [15]. Conditions: at 1 µM.
Assay [16] addresses Protein kinase C beta type (Homo sapiens) (UniProt P05771). Conditions: at 0.1 µM. The source holds these as a separate data set.
For assay [17] the target is unchanged. Conditions: at 1 µM. This is another data set of the same source.
Assay [18] addresses T3, Serine/threonine-protein kinase D1 (Homo sapiens) (UniProt Q15139).
T3 sequence (whole entry): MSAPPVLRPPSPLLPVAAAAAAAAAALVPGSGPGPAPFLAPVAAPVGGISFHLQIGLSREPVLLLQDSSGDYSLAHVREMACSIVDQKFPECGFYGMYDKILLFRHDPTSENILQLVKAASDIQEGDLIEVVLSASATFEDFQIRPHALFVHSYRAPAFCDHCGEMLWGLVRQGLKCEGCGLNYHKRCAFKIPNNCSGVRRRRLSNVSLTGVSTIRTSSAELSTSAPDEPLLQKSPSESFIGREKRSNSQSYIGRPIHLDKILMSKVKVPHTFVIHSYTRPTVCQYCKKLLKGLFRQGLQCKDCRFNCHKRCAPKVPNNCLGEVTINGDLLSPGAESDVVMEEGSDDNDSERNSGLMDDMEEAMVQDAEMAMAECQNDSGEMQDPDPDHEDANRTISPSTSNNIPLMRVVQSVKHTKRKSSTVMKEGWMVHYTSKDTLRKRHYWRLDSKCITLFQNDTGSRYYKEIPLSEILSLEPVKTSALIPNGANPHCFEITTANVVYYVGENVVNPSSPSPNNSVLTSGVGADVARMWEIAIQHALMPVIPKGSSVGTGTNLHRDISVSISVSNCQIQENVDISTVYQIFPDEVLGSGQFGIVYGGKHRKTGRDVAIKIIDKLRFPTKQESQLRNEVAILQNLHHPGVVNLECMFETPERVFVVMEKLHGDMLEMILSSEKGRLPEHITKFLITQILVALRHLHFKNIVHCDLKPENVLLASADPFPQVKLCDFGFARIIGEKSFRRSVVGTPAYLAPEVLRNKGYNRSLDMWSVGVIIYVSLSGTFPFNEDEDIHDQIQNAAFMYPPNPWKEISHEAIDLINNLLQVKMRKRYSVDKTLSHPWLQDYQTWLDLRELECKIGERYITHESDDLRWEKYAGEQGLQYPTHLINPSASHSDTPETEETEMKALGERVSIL
Conditions: at 0.1 µM.

The target of assay [19] is T3, Serine/threonine-protein kinase D1 (Homo sapiens). Conditions: at 1 µM.
The target in assay [20] is T4, Serine/threonine-protein kinase D2 (Homo sapiens) (UniProt Q9BZL6).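 Note: reported percent inhibition values are means, part of the GSK PKIS kinase panel screen.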
T4 sequence (whole entry): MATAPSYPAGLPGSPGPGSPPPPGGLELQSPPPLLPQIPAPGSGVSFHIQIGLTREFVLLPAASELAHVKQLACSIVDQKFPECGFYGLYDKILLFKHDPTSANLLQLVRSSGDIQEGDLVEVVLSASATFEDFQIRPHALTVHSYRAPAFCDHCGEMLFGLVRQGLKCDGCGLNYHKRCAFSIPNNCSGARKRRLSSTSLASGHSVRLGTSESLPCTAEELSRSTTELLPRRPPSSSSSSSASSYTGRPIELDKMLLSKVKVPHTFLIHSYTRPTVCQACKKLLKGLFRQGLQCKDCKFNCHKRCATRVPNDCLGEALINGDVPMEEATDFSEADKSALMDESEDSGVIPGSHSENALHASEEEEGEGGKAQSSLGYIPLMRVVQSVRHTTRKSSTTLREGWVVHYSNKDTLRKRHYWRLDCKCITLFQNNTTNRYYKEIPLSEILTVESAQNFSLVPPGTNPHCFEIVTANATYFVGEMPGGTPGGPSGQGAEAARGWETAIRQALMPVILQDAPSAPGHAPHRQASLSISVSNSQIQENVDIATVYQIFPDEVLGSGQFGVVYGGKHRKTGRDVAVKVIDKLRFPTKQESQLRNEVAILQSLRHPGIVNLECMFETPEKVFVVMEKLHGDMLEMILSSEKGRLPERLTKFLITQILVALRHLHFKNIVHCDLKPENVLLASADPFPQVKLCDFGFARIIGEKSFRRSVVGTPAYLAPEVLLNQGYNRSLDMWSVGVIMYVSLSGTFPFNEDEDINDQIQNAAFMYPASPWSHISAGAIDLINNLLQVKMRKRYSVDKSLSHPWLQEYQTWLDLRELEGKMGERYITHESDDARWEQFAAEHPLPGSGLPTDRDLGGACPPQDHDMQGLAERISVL
Conditions: at 0.1 µM.

Protein kinase C eta type (Homo sapiens), sequence (P24723 whole entry): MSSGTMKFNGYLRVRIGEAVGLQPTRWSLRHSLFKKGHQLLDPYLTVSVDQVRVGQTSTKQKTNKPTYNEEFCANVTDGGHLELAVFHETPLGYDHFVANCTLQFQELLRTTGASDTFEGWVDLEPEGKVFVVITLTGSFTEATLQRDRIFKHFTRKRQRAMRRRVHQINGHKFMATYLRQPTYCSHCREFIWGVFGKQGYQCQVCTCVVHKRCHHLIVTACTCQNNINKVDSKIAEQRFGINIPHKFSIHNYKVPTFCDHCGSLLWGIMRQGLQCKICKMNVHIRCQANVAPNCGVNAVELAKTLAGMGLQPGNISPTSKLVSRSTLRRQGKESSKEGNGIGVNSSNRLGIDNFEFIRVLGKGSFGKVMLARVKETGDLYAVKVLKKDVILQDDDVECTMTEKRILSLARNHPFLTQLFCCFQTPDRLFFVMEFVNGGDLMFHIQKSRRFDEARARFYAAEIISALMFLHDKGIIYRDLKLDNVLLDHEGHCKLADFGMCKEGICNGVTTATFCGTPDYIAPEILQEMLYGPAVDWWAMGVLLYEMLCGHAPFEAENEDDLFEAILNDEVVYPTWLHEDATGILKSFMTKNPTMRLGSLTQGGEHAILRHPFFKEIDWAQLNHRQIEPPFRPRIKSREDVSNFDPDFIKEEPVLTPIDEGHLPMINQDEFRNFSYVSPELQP
Protein kinase C theta type (Homo sapiens), sequence (Q04759 whole entry, looked up): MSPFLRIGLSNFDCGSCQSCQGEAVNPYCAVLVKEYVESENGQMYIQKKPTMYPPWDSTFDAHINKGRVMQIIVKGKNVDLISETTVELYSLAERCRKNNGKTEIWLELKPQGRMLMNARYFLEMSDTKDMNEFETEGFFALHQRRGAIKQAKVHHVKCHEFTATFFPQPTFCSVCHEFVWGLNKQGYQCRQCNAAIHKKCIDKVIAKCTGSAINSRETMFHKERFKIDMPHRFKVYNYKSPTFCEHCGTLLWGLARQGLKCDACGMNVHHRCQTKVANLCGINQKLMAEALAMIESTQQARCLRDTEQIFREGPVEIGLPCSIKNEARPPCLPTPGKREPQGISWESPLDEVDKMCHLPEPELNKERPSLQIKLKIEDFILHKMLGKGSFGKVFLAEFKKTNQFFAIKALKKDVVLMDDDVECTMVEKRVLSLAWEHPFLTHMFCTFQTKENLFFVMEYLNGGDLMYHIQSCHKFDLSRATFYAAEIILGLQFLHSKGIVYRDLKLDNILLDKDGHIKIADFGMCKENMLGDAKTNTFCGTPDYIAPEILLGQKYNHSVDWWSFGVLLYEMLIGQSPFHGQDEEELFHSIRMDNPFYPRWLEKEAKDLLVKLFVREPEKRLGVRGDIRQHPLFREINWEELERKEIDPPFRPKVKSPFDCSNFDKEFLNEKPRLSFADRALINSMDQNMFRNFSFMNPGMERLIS

Broadly, the inhibition is the drop in the measured response relative to a control, in per cent. As to `c1cc(-c2cnn3nc(N4CCOCC4)ccc23)nc(NC2CC2)n1`, the inhibition in assay [1] was 4.31%; in assay [2], 1.21%; in [3], 1.42%; in [4], 1.17%; in [5], 6.27%; in assay [6] it was -0.45%. In addition, the inhibition in [7] was -0.77%; in assay [8] it was 2.39%; in assay [9], 2.99%; in assay [10], 6.1%; in assay [11], 1.85%; in assay [12], 1.79%. Further, the inhibition in [13] came to 3.89%; in assay [14] it was 1.39%; in [15] it was 1.61%; in assay [16] it was 0.87%; in assay [17], 1.89%; in assay [18] it was 3.97%. Also, the inhibition in assay [19] turned out to be 39.6%; in assay [20], 6.38%.
Turning to `CCOc1ccc2c(-c3ccnc(Nc4cccc(C(F)(F)F)c4)n3)cnn2n1`, the inhibition in [1] is -2.03%; in assay [2] it was 1.32%; in assay [3] it was 1.22%; in assay [4], 0.95%; in [5], 0.74%; in [6], 0.58%. In addition, the inhibition in assay [7] is 0.67%; in assay [8] it was 0.98%; in assay [9] it was -0.29%; in [10], 4.45%; in [11] it was 2.94%; in assay [12], 1.45%. The inhibition is 0.72% in assay [13]; 0.84% in assay [14]; 0.7% in [15]; 0.45% in [16]; 0.29% in assay [17]; 3.34% in assay [18]. Also, the inhibition came to 3.21% in assay [19] and 3.62% in assay [20].
As for `CCN(CC)S(=O)(=O)c1ccc(OC)c(Nc2ncc(-c3ccccc3)o2)c1`, the inhibition in [1] is 1.9%; in [2] it was 0.79%; in [3] it was 1.82%; in assay [4], 0.46%; in assay [5], 1.64%; in [6] it was 1.38%. The inhibition in [7] is 1.74%; in assay [8], 3.12%; in assay [9], 0.58%; in [10], 0.29%; in assay [11] it was 3.98%; in assay [12], 0.63%. For the same compound, the inhibition in [13] is -0.91%; in assay [14] it was 1.36%; in assay [15], 1.38%; in [16] it was 0.23%; in assay [17] it was 1.41%; in assay [18] it was 1.66%. Besides, the inhibition in assay [19] was 0.39%; in [20] it was 0.75%.
Take `Fc1ccc(-c2nn3ncccc3c2-c2ccnc(Nc3ccc4c(c3)OCCO4)n2)cc1`: the inhibition was determined as 1.87% in assay [1]; 2.22% in [2]; 7.13% in assay [3]; 1.5% in assay [4]; 15.3% in assay [5]; 1.43% in assay [6]. For the same compound, the inhibition in assay [7] is 13.3%; in assay [8] it was 2.26%; in [9], 6.09%; in assay [10], -1.6%; in assay [11], 7.86%; in assay [12] it was 0.67%. For the same compound, the inhibition in assay [13] came out at 3.27%; in assay [14] it was 1.22%; in assay [15] it was 3.8%; in assay [16], 3.86%; in [17] it was 20.1%; in assay [18], 4.89%. For the same compound, the values for the inhibition in assay [19] and in [20] were 36.5% and 8.87%, respectively.
With `CCn1cc(-c2ccnc3[nH]ccc23)c(-c2cccc(NC(=O)Nc3ccc(OCc4ccccc4)cc3)c2)n1`, the inhibition in assay [1] is -1.57%; in [2] it was 4.08%; in [3], 5.34%; in assay [4] it was 1.25%; in assay [5] it was 2.76%; in assay [6], 0.5%. Moreover, the inhibition is 1.43% in [7]; -2.7% in assay [8]; 1.78% in assay [9]; 0.3% in [10]; 2.68% in assay [11]; -0.3% in [12]. The inhibition in assay [13] turned out to be 0.28%; in assay [14], 0.93%; in assay [15] it was 1.88%; in assay [16], 0.47%; in assay [17] it was 1.93%; in assay [18], 2.3%. Besides, the inhibition in assay [19] was determined as 5.37%; in [20], 18.8%.
For the compound `COc1ccc2c(-c3ccnc(Nc4cccc(OC(F)(F)F)c4)n3)cnn2n1`, the inhibition in assay [1] was 1.72%; in [2], 1.61%; in assay [3], 3.17%; in assay [4], 1.34%; in [5] it was 12.7%; in [6], 0.08%. Besides, the inhibition in assay [7] worked out at 3.07%; in [8], 6.47%; in assay [9], 6.9%; in assay [10], 5.4%; in assay [11] it was 1.65%; in [12], 2.36%. Moreover, the inhibition was found to be 1.45% in assay [13]; 2.59% in [14]; 4.8% in assay [15]; 1.08% in assay [16]; 5.19% in assay [17]; 3.42% in [18]. The inhibition is 6.19% in [19] and 3.92% in assay [20].
Regarding `COc1cccc(-c2c[nH]c3c(N/N=C/c4ccncc4)ncnc23)c1`, the inhibition in [1] stood at 6.08%; in [2] it was 1.57%; in assay [3], 3.93%; in [4], 0.02%; in assay [5], 4.24%; in assay [6] it was 2.33%. For the same compound, the inhibition was 4.29% in assay [7]; 2.72% in assay [8]; 1.53% in assay [9]; 2.27% in assay [10]; 7.65% in [11]; 4.1% in [12]. In addition, the inhibition worked out at 20.3% in [13]; 0.91% in assay [14]; 0.99% in assay [15]; 1.66% in [16]; 5.79% in [17]; 1.3% in [18]. Moreover, the inhibition in assay [19] worked out at 6.07%; in [20], 1.26%.
